PubChem BioAssay (NCATS)
Records with an inconclusive call do not appear. Active and inactive are the calls of the source. Unless noted, the call rests on the fitted dose curve; in most records, active means well fitted curve in the direction sought with a large enough effect; inconclusive means small, poorly fitted or top-dose-only effect, or another doubt; inactive means no such curve, though single readings can be large; an effect the other way counts as inactive or inconclusive.

What was measured:
[1] = S16 Schwann cell PMP22 intronic element firefly luciferase assay (AID 624032); further: nearly all actives have a fitted effect of over 30% in size
Procedure, shortened: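 Rat S16 Schwann cells stably carrying firefly luciferase driven by a PMP22 intronic element, in 10% FBS, treated 24 h at 37 C. ONE-Glo luminescence normalized to PTC124 control and DMSO (0%); curves classed by r2, magnitude and activity.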

[2] = system: ATS95; assay: qHTS profiling for inhibitors of Plasmodium falciparum proliferation (AID 504749); further: nearly all actives have a fitted effect of over 60% in size; settings: P. falciparum in erythrocytes, SYBR Green DNA, 72 h; series mostly up to 12.8 µM
Procedure, shortened: (§1)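 Each compound contacts P. falciparum-infected red blood cells for 72 h at 37 C; lysis buffer (Tris, EDTA, saponin, Triton X, SYBR Green I) is added and fluorescence measured next morning; values normalized to controls.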

[3] = system: CP192; assay: as above; settings: P. falciparum in erythrocytes, SYBR Green DNA, 72 h; series mostly up to 28.7 µM
Procedure, shortened: as §1

[4] = system: CP260; assay: as above; settings: P. falciparum in erythrocytes, SYBR Green DNA, 72 h; series mostly up to 12.8 µM
Procedure, shortened: as §1

[5] = system: CP266; assay: as above; settings: P. falciparum in erythrocytes, SYBR Green DNA, 72 h; series mostly up to 28.7 µM
Procedure, shortened: as §1

[6] = system: CP269; assay: as above; settings: P. falciparum in erythrocytes, SYBR Green DNA, 72 h; series mostly up to 12.8 µM
Procedure, shortened: as §1

[7] = system: CP297; assay: as above; settings: P. falciparum in erythrocytes, SYBR Green DNA, 72 h; series mostly up to 12.8 µM
Procedure, shortened: as §1

[8] = system: CP315; assay: as above; settings: P. falciparum in erythrocytes, SYBR Green DNA, 72 h; series mostly up to 12.8 µM
Procedure, shortened: as §1

[9] = system: DIV14; assay: as above; settings: P. falciparum in erythrocytes, SYBR Green DNA, 72 h; series mostly up to 12.8 µM
Procedure, shortened: as §1

[10] = system: DIV17; assay: as above; settings: P. falciparum in erythrocytes, SYBR Green DNA, 72 h; series mostly up to 12.8 µM
Procedure, shortened: as §1

[11] = system: GB4; assay: as above; settings: P. falciparum in erythrocytes, SYBR Green DNA, 72 h; series mostly up to 12.8 µM
Procedure, shortened: as §1

[12] = system: P93_24; assay: as above; settings: P. falciparum in erythrocytes, SYBR Green DNA, 72 h; series mostly up to 12.8 µM
Procedure, shortened: as §1

[13] = system: W2; assay: as above; settings: P. falciparum in erythrocytes, SYBR Green DNA, 72 h; series mostly up to 12.8 µM
Procedure, shortened: as §1

[14] = molecular target: Guanine nucleotide-binding protein G(i) subunit alpha-1 (Homo sapiens) (UniProt P63096); assay: qHTS Assay for Inhibitors of RGS12 GoLoco Motif Activity (Green Fluorophore) (AID 879);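 further: negative values mean loss of peptide binding seen as reduced polarization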
Guanine nucleotide-binding protein G(i) subunit alpha-1 (Homo sapiens), sequence (P63096 whole entry, looked up): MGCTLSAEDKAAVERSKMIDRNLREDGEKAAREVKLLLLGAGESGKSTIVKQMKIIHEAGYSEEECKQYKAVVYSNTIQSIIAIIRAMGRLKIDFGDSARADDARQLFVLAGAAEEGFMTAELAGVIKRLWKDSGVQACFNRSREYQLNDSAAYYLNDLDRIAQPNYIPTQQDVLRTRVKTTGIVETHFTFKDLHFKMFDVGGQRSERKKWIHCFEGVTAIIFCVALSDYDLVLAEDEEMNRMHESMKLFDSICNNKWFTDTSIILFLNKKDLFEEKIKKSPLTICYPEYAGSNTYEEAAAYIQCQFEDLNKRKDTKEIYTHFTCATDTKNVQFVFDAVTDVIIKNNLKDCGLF
Procedure, shortened: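 A drop in FITC polarization marked displacement of the FITC-tagged RGS12 GoLoco peptide (10 nM) from Gαi1 (50 nM). Compounds were incubated 10 min at room temperature in Tris pH 7.5 buffer containing 150 mM NaCl, 0.1 mM GDP and 0.05% NP40; unlabeled peptide titration served as control.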

[15] = molecular target: Cytochrome P450 3A4 (Homo sapiens) (UniProt P08684); assay: qHTS Assay for Activators of Cytochrome P450 3A4 (AID 885); further: nearly all actives have a fitted effect of over 65% in size
Cytochrome P450 3A4 (Homo sapiens), sequence (P08684 whole entry, looked up): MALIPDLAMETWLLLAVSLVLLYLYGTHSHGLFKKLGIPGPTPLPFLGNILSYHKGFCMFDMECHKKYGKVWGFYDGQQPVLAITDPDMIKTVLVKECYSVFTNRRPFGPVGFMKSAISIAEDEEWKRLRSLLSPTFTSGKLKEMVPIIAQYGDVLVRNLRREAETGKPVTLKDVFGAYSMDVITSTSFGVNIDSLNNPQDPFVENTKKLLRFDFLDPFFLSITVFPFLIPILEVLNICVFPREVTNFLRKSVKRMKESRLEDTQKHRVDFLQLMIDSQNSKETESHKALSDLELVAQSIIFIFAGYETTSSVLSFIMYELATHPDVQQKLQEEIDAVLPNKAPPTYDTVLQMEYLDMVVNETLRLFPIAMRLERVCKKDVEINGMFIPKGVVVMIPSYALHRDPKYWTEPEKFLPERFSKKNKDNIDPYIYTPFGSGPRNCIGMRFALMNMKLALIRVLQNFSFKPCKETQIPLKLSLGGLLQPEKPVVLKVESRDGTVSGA
Procedure, shortened: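 Human CYP3A4 dealkylates Luciferin-PPXE to luciferin, which luciferase detection converts to light. Substrate was at its KM (25uM), buffer 200mM KPO4, reaction 60 min at RT.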

[16] = molecular target: Pyruvate kinase (Leishmania mexicana) (UniProt Q27686); assay: qHTS Validation Assay for Inhibitors of Leishmania Mexicana Pyruvate Kinase (AID 945)
Pyruvate kinase (Leishmania mexicana), sequence (Q27686 2-499 E452W): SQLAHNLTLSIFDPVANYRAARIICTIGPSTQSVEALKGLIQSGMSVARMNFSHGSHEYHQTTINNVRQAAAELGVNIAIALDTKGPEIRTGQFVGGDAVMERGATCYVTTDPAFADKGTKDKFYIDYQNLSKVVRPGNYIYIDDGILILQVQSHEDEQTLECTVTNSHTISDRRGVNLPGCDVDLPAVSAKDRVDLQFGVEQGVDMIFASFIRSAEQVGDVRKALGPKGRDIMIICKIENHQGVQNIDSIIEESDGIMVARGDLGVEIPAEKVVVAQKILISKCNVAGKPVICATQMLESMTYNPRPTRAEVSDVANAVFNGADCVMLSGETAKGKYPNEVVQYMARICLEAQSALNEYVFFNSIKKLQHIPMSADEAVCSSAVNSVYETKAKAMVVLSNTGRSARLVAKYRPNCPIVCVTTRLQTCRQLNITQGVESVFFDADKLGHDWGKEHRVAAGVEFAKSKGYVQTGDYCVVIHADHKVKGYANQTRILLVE
Procedure, shortened: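 The enzyme is a highly purified E451W mutant of LmPYK used at 0.2 nM. It converts 0.5 mM PEP and 0.1 mM ADP over 1 h at room temperature; product ATP is quantified by luciferase luminescence relative to DMSO controls.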

[17] = molecular target: Pyruvate kinase PKM (Homo sapiens) (UniProt P14618); assay: qHTS Assay for Activators of Human Muscle Pyruvate Kinase (AID 954; active means well fitted curve in the direction sought with a large enough effect, not every such curve was filed as active)
Pyruvate kinase PKM (Homo sapiens), sequence (P14618 whole entry, looked up): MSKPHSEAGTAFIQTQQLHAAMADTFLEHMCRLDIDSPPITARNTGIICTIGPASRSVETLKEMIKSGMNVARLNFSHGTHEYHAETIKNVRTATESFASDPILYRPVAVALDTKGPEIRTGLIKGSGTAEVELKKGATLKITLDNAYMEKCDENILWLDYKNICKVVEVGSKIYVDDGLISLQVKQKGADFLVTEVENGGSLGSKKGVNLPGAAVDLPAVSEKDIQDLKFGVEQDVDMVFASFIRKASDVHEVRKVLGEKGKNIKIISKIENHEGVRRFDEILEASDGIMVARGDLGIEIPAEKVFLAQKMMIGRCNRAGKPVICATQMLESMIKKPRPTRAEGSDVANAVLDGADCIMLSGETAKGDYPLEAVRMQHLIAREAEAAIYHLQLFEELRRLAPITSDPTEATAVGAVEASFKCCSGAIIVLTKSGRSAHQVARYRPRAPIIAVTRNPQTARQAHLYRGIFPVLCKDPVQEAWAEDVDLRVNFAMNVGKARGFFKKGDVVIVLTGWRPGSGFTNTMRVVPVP
Procedure, shortened: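 Compound pinned into substrate mix (0.5 mM PEP, 0.1 mM ADP), then 0.1 nM PKM2 added; 1 h, RT. Stop/detection luciferase reagent added, luminescence read. Normalized to no-inhibition and no-enzyme or reference-inhibitor controls.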

[18] = molecular target: Alpha-galactosidase A (Homo sapiens) (UniProt P06280); assay: Counterscreen for Glucocerebrosidase Inhibitors: qHTS Assay for Human alpha-Galactosidase at pH 4.5 (AID 992)
Alpha-galactosidase A (Homo sapiens), sequence (P06280 whole entry, looked up): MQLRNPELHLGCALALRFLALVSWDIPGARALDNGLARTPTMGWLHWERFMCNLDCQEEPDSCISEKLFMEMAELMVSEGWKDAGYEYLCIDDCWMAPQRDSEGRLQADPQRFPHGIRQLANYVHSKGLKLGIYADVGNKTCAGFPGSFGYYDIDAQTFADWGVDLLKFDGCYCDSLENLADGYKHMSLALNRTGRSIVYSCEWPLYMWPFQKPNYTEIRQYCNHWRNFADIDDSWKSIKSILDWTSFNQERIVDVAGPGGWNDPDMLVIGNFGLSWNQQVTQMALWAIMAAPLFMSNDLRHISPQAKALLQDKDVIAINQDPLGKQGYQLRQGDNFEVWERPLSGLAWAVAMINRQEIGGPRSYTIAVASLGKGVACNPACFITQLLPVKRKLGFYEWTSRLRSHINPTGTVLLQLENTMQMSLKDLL
Procedure, shortened: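 Steps: enzyme (2 nM final), then compound across 0.7 nM to 77 uM, then 80 uM fluorogenic galactopyranoside substrate; incubate 20 min at room temperature; quench at pH 10; measure fluorescence at 365/440 nm.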

[19] = molecular target: alpha-glucosidase (Oryza sativa, rice) (UniProt Q653V4); assay: Counterscreen for Glucocerebrosidase Inhibitors: qHTS Assay for Rice alpha-Glucosidase at pH 5.0 (AID 997)
Procedure, shortened: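 Endpoint fluorogenic assay at pH 5.0: compounds (0.7 nM to 77 uM) titrated against 4 nM rice enzyme and 400 uM 4-MU-alpha-glucoside for 20 min at room temperature; NaOH/glycine stop, read ex 365/em 440 nm, Hill-fitted AC50.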

[20] = qHTS Assay for Identification of Small Molecule Agonists for Thrombopoietin (TPO) Signaling Pathway (AID 917)
Procedure, shortened: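 Quantitative HTS for pathway activators: compounds were pin-transferred onto IL-3-starved Ba/F3 cells expressing human TPO receptor, TPO was added at its EC50 (26 pM final), and after 24 hrs at 37 C reporter luciferase was measured.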

Measured: Potency

CC(=O)Nc1c(I)c(C(=O)N[C@H]2[C@@H](O)[C@H](O)[C@H](CO)O[C@@H]2O)c(I)c(N(C)C(C)=O)c1I
inactive: [1] | [2] | [3] | [4] | [5] | [6] | [7] | [8] | [9] | [10] | [11] | [12] | [13]

OCCN1CCN(CC/C=C2\c3ccccc3Sc3ccc(C(F)(F)F)cc32)CC1
inactive: [14] | [15] | [16] | [17] | [18] | [19]

C[C@@H](CN(C)C)CN1c2ccccc2CCc2ccccc21
inactive: [14] | [15] | [16] | [17] | [18] | [19] | [1] | [2] | [3] | [4] | [5] | [7] | [8]

CCN1C(=O)N[C@@H](c2ccccc2)C1=O
inactive: [1] | [3] | [4] | [5] | [6] | [7] | [8] | [9] | [10] | [11] | [12] | [13]

CN(C)CC[C@@H](c1ccccc1)c1ccccn1
inactive: [14] | [20] | [16] | [17] | [18] | [19]

O=C(O)/C=C\c1ccc(Cn2ccnc2)cc1
inactive: [1] | [2] | [3] | [4] | [7] | [8] | [9] | [10] | [11] | [12] | [13]

Cc1ccccc1[C@@H](OCCN(C)C)c1ccccc1
inactive: [14] | [15] | [20] | [16] | [17] | [18] | [19]

CCCN1C[C@H](CSC)C[C@H]2c3cccc4[nH]cc(c34)C[C@@H]21
inactive: [15]

CC1(C)Oc2ccc(C#N)cc2[C@H](N2CCCC2=O)[C@H]1O
inactive: [1] | [2] | [3] | [5] | [6] | [7] | [8] | [9] | [10] | [11] | [12] | [13]

C[N+]1(C)CCC[C@@H](OC(=O)C(O)(c2ccccc2)c2ccccc2)C1
inactive: [1] | [2] | [4] | [5] | [6] | [7] | [9] | [10] | [11] | [12] | [13]

C[C@@H](C(=O)O)c1cccc(C(=O)c2ccccc2)c1
inactive: [14] | [16] | [17] | [18] | [19] | [1]

CS(=O)(=O)N1CCC[C@@]2(CCN(c3ccncc3)C2)C1
inactive: [15]

COc1c(O)cc2c(c1O)[C@@H]1O[C@@H](CO)[C@@H](O)[C@@H](O)[C@@H]1OC2=O
inactive: [1] | [2] | [3] | [4] | [5] | [6] | [7] | [8] | [9] | [10] | [11] | [12] | [13]

C=C1C2CC[C@@]3(C)C(c4ccoc4)OC(=O)C[C@@]13OC1CC(O)C(C)(C)C(CC(=O)OC)[C@@]12C (some centres undefined)
inactive: [15]

CC1(C)O[C@@H]2C[C@H]3[C@H]4C[C@H](F)C5=CC(=O)C=C[C@@]5(C)[C@@H]4[C@H](O)C[C@]3(C)[C@]2(C(=O)CO)O1
inactive: [15] | [1] | [2] | [3] | [4] | [5] | [6] | [7] | [8] | [9] | [10] | [11] | [12] | [13]

CN[C@@H](CC(C)C)C(=O)N[C@@H]1C(=O)N[C@H](CC(N)=O)C(=O)N[C@@H]2C(=O)N[C@H]3C(=O)N[C@H](C(=O)N[C@H](C(=O)O)c4cc(O)cc(O)c4-c4cc3ccc4O)[C@H](O)c3ccc(c(Cl)c3)Oc3cc2cc(c3O[C@H]2O[C@@H](CO)[C@@H](O)[C@@H](O)[C@@H]2O[C@@H]2C[C@](C)(N)[C@H](O)[C@H](C)O2)Oc2ccc(cc2Cl)[C@@H]1O
inactive: [1] | [2] | [3] | [4] | [5] | [6] | [7] | [8] | [9] | [10] | [11] | [12] | [13]

O=C(Cc1cccs1)NC1C(=O)N2C(C(=O)[O-])=C(C[n+]3ccccc3)CSC12 (centres undefined)
inactive: [1] | [2] | [3] | [4] | [5] | [6] | [7] | [8] | [9] | [10] | [11] | [12] | [13]

COC(=O)C1OC(=O)C2OC23[C@]2(C)C(O)CC4C(C)(C)C(OC(C)=O)CC(OC(C)=O)[C@@]4(C)C2CC[C@@]13C (some centres undefined)
inactive: [15]

O=c1[nH]cnc2c1ncn2C1OC(CO)C(O)C1O (centres undefined)
inactive: [1] | [2] | [4] | [5] | [6] | [7] | [9] | [10] | [11] | [12] | [13]

CC(=O)Oc1cc(OC(C)=O)c2c(c1)OC(c1ccc(OC(C)=O)c(OC(C)=O)c1)C(OC(C)=O)C2 (centres undefined)
inactive: [15]

CO/N=C(/C(=O)NC1C(=O)N2C(C(=O)O)=C(CSc3nc(=O)c(O)nn3C)CSC12)c1csc(N)n1 (centres undefined)
inactive: [1] | [2] | [3] | [4] | [5] | [6] | [7] | [8] | [10] | [11] | [12]

O=c1c(O)c(-c2ccc(O)cc2)oc2ccccc12
inactive: [15]

CN(C)CC[C@H](c1ccc(Br)cc1)c1ccccn1
inactive: [14] | [16] | [17] | [18] | [19]

O=C(O)[C@H]1CCCN(CCC=C(c2ccccc2)c2ccccc2)C1
inactive: [14] | [20] | [16] | [17] | [18] | [19]

COc1ccc([C@H]2Sc3ccccc3N(CCN(C)C)C(=O)[C@H]2OC(C)=O)cc1
inactive: [20] | [16] | [17] | [18] | [19]
